Each structure is given as a SMILES string. Screen size: about 78,000 compounds; about 1,800 (2.3%) were called active. Another 27% or so got no clear call; they are omitted. This is one part of a sample in which actives are shown more often than they occur. No stated cut-off is given here; in the data, active means inhibition above about 30%; inconclusive means mostly about 10% to 28%; inactive means weaker than that.

One may read the inhibition as the relative decrease from the control value, in per cent.

Chain of Interleukin-1 receptor-like 1 (Homo sapiens) (Q01638 whole entry, looked up): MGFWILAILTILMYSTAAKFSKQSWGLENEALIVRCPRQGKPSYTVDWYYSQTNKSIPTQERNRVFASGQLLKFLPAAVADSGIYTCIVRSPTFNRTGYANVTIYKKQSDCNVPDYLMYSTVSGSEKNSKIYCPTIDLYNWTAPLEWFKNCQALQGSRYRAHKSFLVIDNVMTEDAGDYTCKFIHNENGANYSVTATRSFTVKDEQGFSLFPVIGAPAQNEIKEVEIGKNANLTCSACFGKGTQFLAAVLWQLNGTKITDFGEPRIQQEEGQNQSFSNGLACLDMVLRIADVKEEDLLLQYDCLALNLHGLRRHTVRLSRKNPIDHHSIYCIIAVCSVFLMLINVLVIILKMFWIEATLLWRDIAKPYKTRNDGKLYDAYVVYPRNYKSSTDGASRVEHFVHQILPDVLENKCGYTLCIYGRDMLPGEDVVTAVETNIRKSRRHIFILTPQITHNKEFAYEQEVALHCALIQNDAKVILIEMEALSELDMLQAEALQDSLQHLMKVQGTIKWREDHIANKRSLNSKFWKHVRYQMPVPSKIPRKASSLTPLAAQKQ

The assay addresses Interleukin-1 receptor-like 1 (Homo sapiens) (UniProt Q01638). Kind of assay: inhibitors of human ST2 (IL1RL1) binding to IL-33, primary screen, biochemical, AlphaLISA (AID 1259354). The conditions noted are these: AlphaLISA ST2-Fc/biotin-IL-33 interaction, 1 h; at 17 µM, hits give high values. Background: In Alpha technology, singlet oxygen from a donor bead excites a nearby acceptor bead.
`CCN(CC)c1ccc([N+](=O)[O-])c2cccnc12`: the inhibition was 56% (active). As to `CCN(CC)CCNc1ccc([N+](=O)[O-])c2cccnc12`, the inhibition result was “inactive”. Turning to `C/C=C(\C)CN1CCC2(CCNCC2)C1`, the inhibition result was “inactive”. As for `COc1cc(CN2CCN(Cc3ccccc3)CC2)cc(I)c1O`, the entry is “inactive”; as for `CCOC(=O)C1C2NC(=O)N(c3cccc(C)c3)C1(C)Oc1c(OC)cccc12` (stereo not given), “inactive”.

The values are drawn from PubChem BioAssay AID1259354 (Paczesny and Yang Labs, IUPUI and University of Michigan, 2018).
